Four molecules from PubChem BioAssay AID1159580 (chemical genetic matrix, 2015) can be followed below.

In all, about 5,500 compounds went through this assay and about 2,000 (36%) were called active. Roughly 18% stayed inconclusive and do not appear here. This is one part of the list. Unmarked numbers belong to inactive results. Cut-off read from the data, not from the text of the source: active = normalized growth mostly below about 0.91 (no sharp cut-off); inconclusive = no clear call, values can overlap the other calls; inactive = mostly above about 0.92.

This assay is described as follows: chemical genetic growth profiling, strain panel (AID 1159580).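 Note: tested at 20 µM; growth read once vehicle control cultures reached saturation at 30 °C; 1 = growth at the plate median or of vehicle wells; lower values mean less growth of the strain.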 To be noted: S. cerevisiae deletion strains, growth OD.
[1] abbreviates: locus YAL013W, strain DEP1, stronger effect = lower value.
The mark [2] stands for this setting: locus YBR229C, strain ROT2, stronger effect = lower value.
[3] abbreviates: locus YDL101C, strain DUN1, stronger effect = lower value.
Setting [4] is: locus YDR150W, strain NUM1, stronger effect = lower value.
Setting [5] is: locus YEL061C, strain CIN8, stronger effect = lower value.
Where [6] appears, read: locus YGR078C, strain PAC10, stronger effect = lower value.
The mark [7] stands for this setting: locus YHR030C, strain SLT2, stronger effect = lower value.
Setting [8] is: locus YHR087W, strain rtc3, stronger effect = lower value.
[9] abbreviates: locus YJR043C, strain POL32, stronger effect = lower value.
[10] abbreviates: locus YJR075W, strain HOC1, stronger effect = lower value.
Where [11] appears, read: locus YLR039C, strain RIC1, stronger effect = lower value.
Setting [12] is: locus YLR058C, strain SHM2 (second series), stronger effect = lower value.
The mark [13] stands for this setting: locus YLR085C, strain ARP6, stronger effect = lower value.
Where [14] appears, read: locus YLR262C, strain YPT6, stronger effect = lower value.
[15] abbreviates: locus YML094W, strain GIM5, stronger effect = lower value.
The mark [16] stands for this setting: locus YMR219W, strain ESC1, stronger effect = lower value.
Setting [17] is: locus YMR263W, strain SAP30, stronger effect = lower value.
Setting [18] is: locus YNL128W, strain TEP1, stronger effect = lower value.
The mark [19] stands for this setting: locus YNL153C, strain GIM3, stronger effect = lower value.
Where [20] appears, read: locus YNL298W, strain CLA4 (second series), stronger effect = lower value.
The mark [21] stands for this setting: locus YNL322C, strain KRE1, stronger effect = lower value.
Where [22] appears, read: locus YNR030W, strain Alg12, stronger effect = lower value.
Setting [23] is: locus YOL006C, strain TOP1, stronger effect = lower value.
[24] abbreviates: locus YPL055C, strain LGE1, stronger effect = lower value.
Setting [25] is: locus YPL241C, strain CIN2, stronger effect = lower value.
[26] abbreviates: locus YPR135W, strain CTF4, stronger effect = lower value.
Setting [27] is: locus YMR307W, strain GAS1, stronger effect = lower value.
Setting [28] is: locus YAL040C, strain CLN3, stronger effect = lower value.
Where [29] appears, read: locus YCL061C, strain MRC1 (second series), stronger effect = lower value.
Where [30] appears, read: locus YDR363W, strain ESC2, stronger effect = lower value.
Where [31] appears, read: locus YER002W, strain NOP16, stronger effect = lower value.
[32] abbreviates: locus YNL175C, strain NOP13, stronger effect = lower value.
Where [33] appears, read: locus YNL197C, strain WHI3, stronger effect = lower value.
The mark [34] stands for this setting: locus YNL224C, strain SQS1, stronger effect = lower value.
[35] abbreviates: locus YOR083W, strain WHI5 (second series), stronger effect = lower value.

With `O=[N+]([O-])c1ccc(OCCCOc2ccc([N+](=O)[O-])cc2)cc1`, the normalized growth runs as follows: under setting [1], 1; under setting [2], 0.978; under setting [3], 0.98; under setting [4], 0.988; under setting [5], 0.979; under setting [6], 0.991. Moreover, the normalized growth reads like this: (locus YGR229C, strain SMI1, stronger effect = lower value) 0.995; under setting [7], 0.91; under setting [8], 0.973; under setting [9], 1.01; under setting [10], 0.971; (locus YKL190W, strain CNB1, stronger effect = lower value) 1. The normalized growth by setting is: under setting [11], 0.966; under setting [12], 0.975; under setting [13], 0.993; under setting [14], 0.969; under setting [15], 0.934; under setting [16], 0.983. The normalized growth reads like this: under setting [17], 1.01; under setting [18], 0.996; under setting [19], 0.995; under setting [20], 0.961; under setting [21], 0.99; under setting [22], 0.979. The normalized growth under setting [23] was 0.97, the normalized growth under setting [24] is 1.02, the normalized growth under setting [25] is 0.953 and the normalized growth under setting [26] was 0.932.
Turning to `O=[N+]([O-])c1ccc(Oc2cccc3cccnc23)cc1`, the normalized growth is, setting by setting: under setting [1], 1.01; under setting [2], 1; under setting [3], 0.942; (locus YDL134C, strain PPH21, stronger effect = lower value) 0.993; under setting [4], 1; under setting [5], 0.98. Also, the normalized growth was 0.991 under setting [6]; 0.736 under setting [7]; 1 under setting [8]; 0.98 under setting [9]; 1.02 under setting [10]; 0.805 under setting [11]. For the same molecule, the normalized growth was 1 under setting [12]; 0.959 under setting [13]; 0.799 (active) under setting [14]; 0.991 under setting [15]; 0.993 under setting [16]; 1 under setting [17]. Further, the normalized growth runs as follows: under setting [27], 0.719; under setting [19], 0.848 (active); under setting [20], 0.892; under setting [21], 1; under setting [22], 0.994; under setting [23], 0.872. For the same molecule, the normalized growth runs as follows: under setting [24], 0.919; under setting [25], 0.854 (active); under setting [26], 0.754.
`CNCC(O)c1ccc(O)cc1` (configuration not stated): the normalized growth reads like this: under setting [1], 1.03; under setting [28], 1.02; under setting [29], 1; under setting [30], 1.01; under setting [31], 1.02; under setting [6], 1.02. Besides, the normalized growth under setting [10] is 1.01; the normalized growth under setting [17] is 1; the normalized growth under setting [27] is 1.04; the normalized growth under setting [18] is 1.03; the normalized growth under setting [32] was 1.02; the normalized growth under setting [33] is 1.01. The normalized growth under setting [34] was 0.999, the normalized growth under setting [35] is 1.02 and the normalized growth under setting [25] was 1.
For `NNC(=O)c1ccc(O)cc1`, the normalized growth runs as follows: under setting [1], 0.949; under setting [28], 0.963; under setting [29], 0.991; under setting [4], 1.01; under setting [30], 0.99; under setting [31], 0.985. For the same molecule, the normalized growth was 0.992 under setting [6]; 0.988 under setting [10]; 0.986 under setting [17]; 0.989 under setting [19]; 0.994 under setting [32]; 0.991 under setting [33]. Moreover, the normalized growth is 0.974 under setting [34]; 0.97 under setting [21]; 1.05 under setting [35]; 0.977 under setting [24]; 0.988 under setting [25].
